Experiment [1] is described as follows: ATG_GLI_CIS: Attagene CIS-FACTORIAL HepG2 Assay for human Zinc Finger Protein GLI1 (AID 2282945). To be noted: HepG2, Attagene cis-factorial reporter mRNA, GLI element; actives raise or lower the signal. In short, it runs like this:
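HepG2 cells transiently transfected with cis-promoter multiplexed reporter units report endogenous transcription factor activity. After 24 h chemical exposure, reporter mRNA was quantified by RT-PCR, 6-FAM labelling, HpaI digestion and capillary electrophoresis, with bidirectional fitting against DMSO.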

Experiment [2] is described as follows: ATG_ISRE_CIS: Attagene CIS-FACTORIAL HepG2 Assay for human Interferon Regulatory Factor 1 (IRF1) binding to an Interferon-Stimulated Response Element (ISRE) (AID 2282948). The settings on record: HepG2 ISRE cis-reporter (Attagene), mRNA transcription readout; actives raise or lower the signal. In short, it runs like this: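 Transfected HepG2 (multiple reporter transcription units, cis elements) dosed 24 h. RNA → oligo(dT) RT → PCR → 6-FAM primer extension → HpaI → CE. DMSO = negative control/baseline.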

Experiment [3] is described as follows: ATG_M_32_CIS: Attagene CIS-FACTORIAL HepG2 Assay for M32 Transcription Factor (Internal Marker) (AID 2282949).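 Also: background control marker of the multiplexed CIS panel rather than a real target.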 To be noted: HepG2 Attagene cis-factorial M32 reporter, mRNA; actives raise or lower the signal. In short, it runs like this:
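Internal background marker read-out: RT-PCR/capillary electrophoresis fluorescence of reporter transcripts from transiently transfected HepG2 cells after 24 h chemical exposure. Activity fitted bidirectionally relative to DMSO negative control.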

Experiment [4] in a line: ATG_M_06_CIS: Attagene CIS-FACTORIAL HepG2 Assay for M06 Transcription Factor (Internal Marker) (AID 2282950). To be noted: HepG2 Attagene CIS-FACTORIAL M06 internal marker reporter; actives raise or lower the signal. In short, it runs like this:
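Terse: HepG2, transient MRTU transfection (FuGene 6), 24 h dosing; total RNA, oligo(dT) RT, PCR, FAM label, HpaI cut, capillary electrophoresis; bidirectional fit vs DMSO baseline; background-control endpoint.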

The target in experiment [5] is Hypoxia-inducible factor 1-alpha (Homo sapiens) (UniProt Q16665). Briefly: ATG_HIF1a_CIS: Attagene CIS-FACTORIAL HepG2 Assay for human Hypoxia Inducible Factor 1 (HIF1A) (AID 2282951). The settings on record: HepG2 Attagene cis-factorial HIF1a reporter transcription; actives raise or lower the signal. In short, it runs like this:
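Endogenous-TF cis reporter readout, human HepG2 cells, 24 h incubation; mRNA detected via RT-PCR and capillary electrophoresis fluorescence; DMSO-normalised bidirectional fitting.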

Experiment [6] deals with Hepatocyte nuclear factor 6 (Homo sapiens) (UniProt Q9UBC0). Kind of experiment: ATG_HNF6_CIS: Attagene CIS-FACTORIAL HepG2 Assay for human Hepatocyte Nuclear Factor 6 (HNF6) (AID 2282952). The settings on record: HepG2 Attagene cis-factorial HNF6 reporter transcription; actives raise or lower the signal. In short, it runs like this: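 HepG2 cells transiently transfected with cis-element-driven multiplexed reporter units measuring endogenous transcription factor activity. After 24 h exposure, reporter mRNA quantified by RT-PCR, FAM-labelled fragments and capillary electrophoresis; bidirectional fitting versus DMSO.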

Experiment [7] concerns the target Heat shock factor protein 1 (Homo sapiens) (UniProt Q00613). Briefly: ATG_HSE_CIS: Attagene CIS-FACTORIAL HepG2 Assay for human Heat Shock Transcription Factor 1 (HSE) (AID 2282953). To be noted: HepG2 HSE cis-reporter, Attagene RNA transcription; actives raise or lower the signal. In short, it runs like this:
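Read-out: fluorescence of reporter-specific RT-PCR fragments separated by capillary electrophoresis. HepG2 carrying transfected cis-element reporter units; 24 h dosing; activity fitted in both directions relative to DMSO baseline.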

Experiment [8] can be described thus: ATG_MRE_CIS: Attagene CIS-FACTORIAL HepG2 Assay for human Metal Responsive Element (MRE) (AID 2282954). The settings on record: HepG2 MRE cis-reporter transcription, Attagene multiplex; actives raise or lower the signal. In short, it runs like this:
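HepG2 cells transiently transfected with multiple cis-element reporter units measure endogenous MTF1-driven transcription. After 24 h compound exposure, reporter mRNA is quantified by RT-PCR with 6-FAM labelling, HpaI digestion and capillary electrophoresis; bidirectional fits versus DMSO.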

Experiment [9] addresses Paired box protein Pax-6 (Homo sapiens) (UniProt P26367). Briefly: ATG_Pax6_CIS: Attagene CIS-FACTORIAL HepG2 Assay for human Paired Box 6 (PAX6) (AID 2282956). The settings on record: HepG2 CIS-FACTORIAL PAX6 reporter transcription, RNA readout; actives raise or lower the signal. In short, it runs like this: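 Transient MRTU transfection of HepG2 → compound exposure 24 h → TriZol RNA, oligo(dT) RT → PCR, 6-FAM primer extension, HpaI cut → capillary electrophoresis; activity fitted both directions against DMSO.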

Experiment [10] is described as follows: ATG_PXRE_CIS: Attagene CIS-FACTORIAL HepG2 Assay for human Pregnane X Receptor Element (PXRE) (AID 2282957). To be noted: HepG2 Attagene CIS-FACTORIAL PXRE reporter, mRNA; actives raise or lower the signal. In short, it runs like this: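 HepG2 cells transiently transfected with cis-element-driven multiplexed reporter units; after 24 h chemical exposure, reporter mRNA measured by RT-PCR, 6-FAM labelling, HpaI digestion and capillary electrophoresis. Bidirectional fitting relative to DMSO.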

The nature of experiment [11]: ATG_PPRE_CIS: Attagene CIS-FACTORIAL HepG2 Assay for human Peroxisome Proliferator-activated Response Element (PPRE) (AID 2282958). To be noted: HepG2 PPRE cis-element reporter, Attagene transcription factor profiling; actives raise or lower the signal. In short, it runs like this: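 After human HepG2 hepatoma cells were transiently transfected with cis-promoter reporter constructs, they were exposed to test chemicals for 24 hours. Reporter RNA was then reverse-transcribed, PCR-amplified, FAM-labeled, HpaI-digested and quantified by capillary electrophoresis.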

Experiment [12] is described as follows: ATG_RORE_CIS: Attagene CIS-FACTORIAL HepG2 Assay for human RAR-related Orphan Receptor Element (RORE) (AID 2282959). To be noted: HepG2 Attagene cis-factorial RORE reporter, mRNA; actives raise or lower the signal. In short, it runs like this: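 Measured here: transcript induction of a cis-regulated reporter in HepG2 cells transiently transfected via FuGene 6. After 24 h, RNA was processed by RT-PCR and fluorescent capillary electrophoresis; DMSO defined baseline activity.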

Experiment [13] is described as follows: ATG_Sox_CIS: Attagene CIS-FACTORIAL HepG2 Assay for human SRY-box transcription factor (SOX) (AID 2282960). The settings on record: HepG2 Attagene cis-factorial SOX reporter, mRNA; actives raise or lower the signal. In short, it runs like this: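 Using transiently transfected HepG2 cells, reporter transcription driven by cis elements was assessed 24 h after dosing. Signal was fluorescence of capillary-separated RT-PCR products, with DMSO defining baseline activity.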

The target in experiment [14] is Transcription factor Sp1 (Homo sapiens) (UniProt P08047). Briefly: ATG_Sp1_CIS: Attagene CIS-FACTORIAL HepG2 Assay for human Specificity Protein 1 (Sp1) (AID 2282961). The settings on record: HepG2 Sp1 cis-reporter transcription, actives raise or lower the signal. In short, it runs like this:
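After transient transfection of HepG2 cells with cis-promoter reporter units and 24 h chemical treatment, reporter transcripts were quantified by RT-PCR and capillary electrophoresis fluorescence. Gain- and loss-of-signal fitted against DMSO.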

Experiment [15] is described as follows: ATG_SREBP_CIS: Attagene CIS-FACTORIAL HepG2 Assay for human Sterol Regulatory Element Binding (SREBP) (AID 2282962). The settings on record: HepG2 Attagene cis-factorial SREBP reporter, mRNA; actives raise or lower the signal. In short, it runs like this: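 Transfected HepG2 (cis-regulated reporter library, endogenous TFs) → compound 24 h → total RNA → oligo(dT) RT → reporter-specific PCR → FAM primer extension, HpaI cut → CE fluorescence. Fit bidirectional vs DMSO.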

For experiment [16], the target named is Signal transducer and activator of transcription 3 (Homo sapiens) (UniProt P40763). Briefly: ATG_STAT3_CIS: Attagene CIS-FACTORIAL HepG2 Assay for human Signal Transducer and Activator of Transcription 3 (STAT3) (AID 2282963). The settings on record: HepG2, Attagene cis-factorial STAT3 reporter transcription; actives raise or lower the signal. In short, it runs like this: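 HepG2 cells transiently transfected with cis-element-driven multiple reporter transcription units; after 24 h chemical exposure, reporter mRNA measured by RT-PCR, 6-FAM primer-extension labelling, HpaI digestion and capillary electrophoresis. Bidirectional fitting versus DMSO baseline.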

A short description of experiment [17]: ATG_TA_CIS: Attagene CIS-FACTORIAL HepG2 Assay for human TA Basal Promoter (AID 2282964). The settings on record: HepG2 Attagene CIS-factorial TA basal promoter reporter; actives raise or lower the signal. In short, it runs like this: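 Transfected HepG2, 24 h compound exposure; RNA → RT-PCR → FAM primer extension → HpaI cut → CE fluorescence. Gain/loss-of-signal fitted against DMSO negative control. Background-control readout.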

Experiment [18] in a line: ATG_TCF_b_cat_CIS: Attagene CIS-FACTORIAL HepG2 Assay for human T-Cell-Factor with beta-catenin (TCF/b-cat) (AID 2282965). The settings on record: HepG2 TCF/beta-catenin cis-reporter transcription, actives raise or lower the signal. In short, it runs like this:
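HepG2 cells transiently transfected with multiple cis-promoter-regulated reporter transcription units, so endogenous transcription factor activity is measured. Reporter mRNA read 24 hours after dosing by RT-PCR, fluorescent labelling and capillary electrophoresis; bidirectional fitting against DMSO.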

A short description of experiment [19]: ATG_GRE_CIS: Attagene CIS-FACTORIAL HepG2 Assay for human Glucocorticoid Response Elements (GRE) (AID 2282947). The settings on record: HepG2 GRE cis-reporter, Attagene multiplex mRNA; actives raise or lower the signal. In short, it runs like this:
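HepG2 cells transiently transfected with multiple cis-promoter reporter units measure endogenous TF activity; 24 h compound exposure. Reporter mRNA quantified by RT-PCR, FAM labelling, HpaI digestion and capillary electrophoresis; bidirectional fit vs DMSO baseline.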

A short description of experiment [20]: ATG_PBREM_CIS: Attagene CIS-FACTORIAL HepG2 Assay for human Phenobarbital-responsive Enhancer Module (PBREM) (AID 2282955). To be noted: HepG2 PBREM cis-reporter, Attagene multiplexed transcription; actives raise or lower the signal. In short, it runs like this:
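Readout: reporter mRNA, fluorescent RT-PCR fragments separated by capillary electrophoresis. System: HepG2 transiently transfected with cis-regulated reporter units. Exposure: 24 h. Analysis: bidirectional, DMSO baseline.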

Where “and” joins values, the source holds several entries; their conditions need not be identical. Equal entries are not always repeated. Some structures have more than one record in an assay (separate samples or runs), and their calls can disagree. Calls of active or inactive are those of the source. The calls were made as follows: active = hit-call score of the fitted dose curve at least 0.9, where 1 is the maximum; inactive = score below 0.9.

Sequence of Hypoxia-inducible factor 1-alpha (Homo sapiens) (Q16665 whole entry, looked up): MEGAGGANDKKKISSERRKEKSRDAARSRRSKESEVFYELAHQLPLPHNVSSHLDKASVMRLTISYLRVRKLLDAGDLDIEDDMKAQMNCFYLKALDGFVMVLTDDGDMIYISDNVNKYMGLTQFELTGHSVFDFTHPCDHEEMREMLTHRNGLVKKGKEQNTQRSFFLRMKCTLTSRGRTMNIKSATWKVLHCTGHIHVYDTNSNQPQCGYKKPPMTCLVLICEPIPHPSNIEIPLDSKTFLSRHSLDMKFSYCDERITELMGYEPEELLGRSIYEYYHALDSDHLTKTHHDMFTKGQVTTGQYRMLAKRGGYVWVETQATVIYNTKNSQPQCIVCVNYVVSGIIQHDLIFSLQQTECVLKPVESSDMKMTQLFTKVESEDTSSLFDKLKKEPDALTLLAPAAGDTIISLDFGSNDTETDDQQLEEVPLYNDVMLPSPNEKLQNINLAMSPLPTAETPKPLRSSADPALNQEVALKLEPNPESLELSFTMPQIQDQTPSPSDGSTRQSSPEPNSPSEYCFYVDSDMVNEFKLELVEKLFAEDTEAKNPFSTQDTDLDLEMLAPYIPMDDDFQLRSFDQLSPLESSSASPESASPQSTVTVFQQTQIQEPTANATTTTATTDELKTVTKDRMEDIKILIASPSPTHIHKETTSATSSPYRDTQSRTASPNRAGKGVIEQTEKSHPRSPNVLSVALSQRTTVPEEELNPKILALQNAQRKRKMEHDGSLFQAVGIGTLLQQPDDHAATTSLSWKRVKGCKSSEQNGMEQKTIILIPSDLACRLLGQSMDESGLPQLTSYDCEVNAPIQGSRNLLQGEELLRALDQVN
Sequence of Signal transducer and activator of transcription 3 (Homo sapiens) (P40763 whole entry, looked up): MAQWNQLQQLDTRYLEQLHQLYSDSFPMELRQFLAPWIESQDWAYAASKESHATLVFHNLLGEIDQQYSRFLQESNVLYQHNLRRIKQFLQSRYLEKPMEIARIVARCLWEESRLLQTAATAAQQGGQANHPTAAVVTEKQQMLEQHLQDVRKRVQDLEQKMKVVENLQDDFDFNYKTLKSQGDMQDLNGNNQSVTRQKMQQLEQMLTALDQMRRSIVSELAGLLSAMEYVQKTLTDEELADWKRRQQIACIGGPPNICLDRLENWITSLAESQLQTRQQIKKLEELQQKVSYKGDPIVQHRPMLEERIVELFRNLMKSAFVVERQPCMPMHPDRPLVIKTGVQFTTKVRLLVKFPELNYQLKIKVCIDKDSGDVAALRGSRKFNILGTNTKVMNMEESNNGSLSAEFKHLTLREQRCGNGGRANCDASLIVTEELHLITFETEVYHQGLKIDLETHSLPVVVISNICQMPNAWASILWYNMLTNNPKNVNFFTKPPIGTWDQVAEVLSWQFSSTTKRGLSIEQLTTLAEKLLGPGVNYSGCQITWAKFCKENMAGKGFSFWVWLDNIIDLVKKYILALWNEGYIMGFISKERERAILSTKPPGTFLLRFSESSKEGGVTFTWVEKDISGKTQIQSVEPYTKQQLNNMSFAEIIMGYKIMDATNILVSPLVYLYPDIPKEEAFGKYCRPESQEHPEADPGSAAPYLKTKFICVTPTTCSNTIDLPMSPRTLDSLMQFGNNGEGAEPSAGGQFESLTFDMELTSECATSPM
Sequence of Paired box protein Pax-6 (Homo sapiens) (P26367 whole entry, looked up): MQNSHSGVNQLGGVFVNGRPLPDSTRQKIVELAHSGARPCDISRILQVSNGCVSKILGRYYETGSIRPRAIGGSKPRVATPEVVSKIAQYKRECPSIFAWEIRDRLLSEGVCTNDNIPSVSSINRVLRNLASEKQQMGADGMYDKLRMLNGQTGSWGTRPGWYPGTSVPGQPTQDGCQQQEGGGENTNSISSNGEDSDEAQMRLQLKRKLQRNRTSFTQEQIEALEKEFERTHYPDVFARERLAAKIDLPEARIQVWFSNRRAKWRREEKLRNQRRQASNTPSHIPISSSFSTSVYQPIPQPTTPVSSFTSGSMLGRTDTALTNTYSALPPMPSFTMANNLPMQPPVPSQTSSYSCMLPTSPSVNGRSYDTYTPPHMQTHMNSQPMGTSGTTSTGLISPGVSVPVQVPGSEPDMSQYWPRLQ
Sequence of Hepatocyte nuclear factor 6 (Homo sapiens) (Q9UBC0 whole entry, looked up, the tested form may be a part): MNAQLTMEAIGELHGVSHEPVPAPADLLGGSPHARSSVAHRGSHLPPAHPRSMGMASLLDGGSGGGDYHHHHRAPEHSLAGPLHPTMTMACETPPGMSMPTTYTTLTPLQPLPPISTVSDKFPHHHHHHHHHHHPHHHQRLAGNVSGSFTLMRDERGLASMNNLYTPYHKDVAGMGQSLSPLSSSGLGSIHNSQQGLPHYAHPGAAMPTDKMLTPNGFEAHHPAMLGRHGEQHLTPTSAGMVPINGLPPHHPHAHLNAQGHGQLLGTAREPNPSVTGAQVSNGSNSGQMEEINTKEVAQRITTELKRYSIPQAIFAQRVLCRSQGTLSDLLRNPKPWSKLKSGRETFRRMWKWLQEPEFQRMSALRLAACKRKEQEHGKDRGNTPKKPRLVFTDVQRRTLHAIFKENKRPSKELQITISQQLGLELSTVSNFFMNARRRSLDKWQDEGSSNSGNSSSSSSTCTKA
Sequence of Transcription factor Sp1 (Homo sapiens) (P08047 whole entry, looked up): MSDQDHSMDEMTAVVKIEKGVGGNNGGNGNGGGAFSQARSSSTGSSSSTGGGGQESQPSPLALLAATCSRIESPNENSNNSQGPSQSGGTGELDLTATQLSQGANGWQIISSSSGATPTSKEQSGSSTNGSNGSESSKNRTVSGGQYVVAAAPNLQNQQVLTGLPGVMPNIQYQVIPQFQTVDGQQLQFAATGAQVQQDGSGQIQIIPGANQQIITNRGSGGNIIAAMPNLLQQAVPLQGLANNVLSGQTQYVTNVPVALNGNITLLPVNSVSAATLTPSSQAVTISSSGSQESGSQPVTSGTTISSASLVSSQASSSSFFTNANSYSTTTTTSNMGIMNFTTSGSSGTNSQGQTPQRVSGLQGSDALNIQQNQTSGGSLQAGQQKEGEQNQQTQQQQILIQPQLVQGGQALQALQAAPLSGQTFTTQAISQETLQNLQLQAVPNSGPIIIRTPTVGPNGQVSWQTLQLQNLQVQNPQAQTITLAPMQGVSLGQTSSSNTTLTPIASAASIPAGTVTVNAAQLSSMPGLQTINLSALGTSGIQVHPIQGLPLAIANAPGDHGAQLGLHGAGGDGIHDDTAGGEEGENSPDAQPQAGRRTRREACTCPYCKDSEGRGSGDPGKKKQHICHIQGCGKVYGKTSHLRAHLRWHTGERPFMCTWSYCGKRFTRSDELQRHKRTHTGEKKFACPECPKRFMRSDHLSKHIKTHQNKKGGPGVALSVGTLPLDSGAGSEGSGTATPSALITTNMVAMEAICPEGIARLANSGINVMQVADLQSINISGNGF
Sequence of Heat shock factor protein 1 (Homo sapiens) (Q00613 whole entry, looked up, the tested form may be a part): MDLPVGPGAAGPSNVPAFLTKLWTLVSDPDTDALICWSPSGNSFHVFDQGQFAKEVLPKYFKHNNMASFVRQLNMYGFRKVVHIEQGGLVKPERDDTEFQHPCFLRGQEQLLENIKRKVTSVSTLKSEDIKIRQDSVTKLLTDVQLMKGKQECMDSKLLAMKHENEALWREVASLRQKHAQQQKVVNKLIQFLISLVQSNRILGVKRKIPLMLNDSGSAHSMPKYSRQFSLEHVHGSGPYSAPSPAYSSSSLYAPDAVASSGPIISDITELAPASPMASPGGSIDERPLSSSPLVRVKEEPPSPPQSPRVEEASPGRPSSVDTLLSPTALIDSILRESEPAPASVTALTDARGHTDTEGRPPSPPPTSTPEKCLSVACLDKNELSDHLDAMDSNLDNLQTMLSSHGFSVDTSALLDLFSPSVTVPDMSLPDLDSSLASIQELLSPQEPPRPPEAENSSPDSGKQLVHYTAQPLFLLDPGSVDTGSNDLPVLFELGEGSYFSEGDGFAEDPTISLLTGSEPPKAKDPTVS

By AC50 is commonly meant the midpoint of the concentration-response curve, whichever way the signal moves. For `COP(=O)(OC)OC=C(Cl)Cl`, the compound was called inactive in [1], in experiment [3], in experiment [4], in experiment [5], in experiment [6] and in experiment [7]. The result in experiment [9], in experiment [12], in experiment [13], in [14], in experiment [15] and in experiment [16] was inactive. In addition, the result in experiment [17] and in experiment [18] was inactive. For the same compound, the AC50 was 50 µM (active) in [2], 36.7 µM (active) in experiment [8], 21.8 µM (active) in [10] and 22.9 µM (active) in experiment [11].
Consider `CCOCN(C(=O)CCl)c1c(C)cccc1CC`, for which the compound was called inactive in experiment [1], in experiment [19], in experiment [2], in experiment [3], in experiment [4] and in experiment [5]. The result in experiment [6], in experiment [7], in experiment [8], in experiment [20], in experiment [9] and in experiment [12] was inactive. For the same compound, the compound was classed as inactive in experiment [13], in [14], in [15], in experiment [16], in experiment [17] and in experiment [18]. Moreover, the AC50 in [10] is 0.468 µM (active).
Take `CC(C)(C)C(O)C(Oc1ccc(Cl)cc1)n1cncn1` (stereo not drawn): the compound was classed as inactive in [1], in experiment [2], in experiment [3], in experiment [4], in [5] and in experiment [6]. Moreover, the compound was classed as inactive in experiment [7], in experiment [8], in experiment [20], in experiment [9], in experiment [12] and in experiment [13]. In addition, the compound was called inactive in experiment [14], in [15], in [16], in experiment [17] and in [18]. The concentration at half-maximal activity (AC50) in [8] was 7.83 µM (active); in experiment [20] it was 2.82 µM (active) and 5.04 µM (active) and 7.04 µM (active); in [10] it was 1.27 µM (active) [middle of 6 runs]; in [15], 48.7 µM (active) and 23.2 µM (active) and 24 µM (active).

Values taken from PubChem BioAssay (EPA / NIEHS).
